Records with an inconclusive call do not appear. Active and inactive are the calls of the source. Unless noted, how the calls were made is not given here.
What was measured:
[1] = stimulators of insulin release from INS-1E, primary screen, cell-based, 5 mM glucose, NPC library (AID 1117329;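 active means compound raises insulin release from rat beta cells at 5 mM glucose, no numeric limit stated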); settings: rat INS-1E insulin secretion, at 10 µM, stronger effect = higher value
[2] = growth inhibition of GSK3B-pretreated HCT116 cells – cell-based, CellTiter-Glo, 0.2 to 20 µM (AID 1117336;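 active means compounds lowering colon cancer cell viability after pretreatment blocking the GSK3B kinase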); settings: HCT116 viability after GSK3B inhibitor, at 20 µM, stronger effect = higher value
[3] = inhibition of endothelial tube formation, primary screen, imaging, VEGF stimulated, CD31 staining, tube area, NPC library (AID 1117340;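 active means compound that reduces growth-factor-driven endothelial tube area in a mixed cell culture, no cutoff stated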); settings: VEGF-stimulated ADSC/ECFC co-culture, at 10 µM, stronger effect = higher value
[4] = GLP1 release stimulators, primary, NCI-H716, NPC library (AID 1117341;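 active means compound raises GLP1 secretion from the human gut endocrine cells, with no numeric limit stated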); settings: NCI-H716 cells, at 10 µM, stronger effect = higher value
[5] = HCT116 colon cancer cell growth inhibition, primary screen, CellTiter-Glo luminescence, NPC library (AID 1117342;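 active means compounds that lower survival of HCT116 colon cancer cells in the luminescence readout, no numeric limit stated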); settings: at 20 µM (top of the series)
[6] = reduced SW480 viability measured with CellTiter-Glo, NPC library, primary (AID 1117343;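 active means compounds that lower viability of the colon cancer cells in the luminescence readout, with no numeric limit stated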); settings: CellTiter-Glo luminescence; at 20 µM (top of the series)
[7] = NPC library primary testing for decreased DLD-1 cell viability via CellTiter-Glo (AID 1117346;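 active means compounds that lower survival of DLD-1 colon cancer cells in the luminescence readout, no cutoff given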); settings: DLD-1 viability, CellTiter-Glo luminescence; at 20 µM (top of the series)
[8] = modulation of C. elegans fzo-1 (AID 1259413);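 further: fzo-1 mutant C. elegans worms in liquid wells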; settings: C. elegans fzo-1 modulator screen, mean read-out; stronger effect = higher value
[9] = EMT-state selective cytotoxicity in co-culture – imaging, PC-3E GFP, TEM4-18 mCherry, primary screen (AID 1345086;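 active means compounds killing one labelled cell type while sparing the other, by normalised counts and ratio limits, not self-fluorescent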;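 on all read-outs here: cells exposed to compound for 72 h before imaging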;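 on red/green cell ratio (normalised): normalised mesenchymal count divided by normalised epithelial count so high means epithelial killing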); settings: PC-3E GFP / TEM4-18 mCherry co-culture, imaging cell counts, at 1 µM; for red/green cell ratio (normalised): actives lie on both sides, counts scaled to control wells, 1 = unselective
[10] = test system: Aerobactin synthetase IucA (Klebsiella pneumoniae); assay: inhibition of K. pneumoniae IucA enzyme – biochemical, Tocris library, absorbance (AID 1345561); settings: purified IucA enzyme assay, absorbance (OD) read-out; stronger effect = lower value;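 tested at 8 µM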;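 further: 100% = enzyme without compound and 0% = no enzyme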
[11] = viability loss in pontine glioma line – cell-based, SU-DIPG-XVII, MIPE5.0, CellTiter-Glo, qHTS, dose response (AID 1347060; cut-off not given, nearly all actives have AC50 up to about 26 µM;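 on AC50: cells exposed to compound for 48 hours before viability readout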); settings: CellTiter-Glo ATP luminescence
[12] = viability loss in pontine glioma line – cell-based, JHH-DIPG-1, MIPE4.0, CellTiter-Glo, qHTS, dose response (AID 1347062; cut-off not given, nearly all actives have AC50 up to about 27 µM); settings: JHH-DIPG-1 viability, CellTiter-Glo ATP luminescence
[13] = viability loss in pontine glioma line – cell-based, SU-DIPG-IV, MIPE4.0, CellTiter-Glo, qHTS, dose response (AID 1347063; cut-off not given, nearly all actives have AC50 up to about 30 µM;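 further: compound exposure lasted 48 hours before the viability readout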); settings: CellTiter-Glo ATP luminescence
[14] = viability loss in pontine glioma line – cell-based, SU-DIPG-XIII, MIPE4.0, CellTiter-Glo, qHTS, dose response (AID 1347061; cut-off not given, nearly all actives have AC50 up to about 37 µM;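 further: cells exposed to compound for 48 hours before readout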); settings: CellTiter-Glo ATP luminescence
[15] = viability loss in pontine glioma line – cell-based, SU-DIPG-XIII, MIPE5.0, CellTiter-Glo, qHTS, dose response (AID 1347064; cut-off not given, nearly all actives have AC50 up to about 23 µM); settings: CellTiter-Glo ATP luminescence
[16] = measured here: epithelial PC-3E GFP cell survival
[17] = measured here: mesenchymal TEM4-18 mCherry cell survival

Compound: CN1CCC(=C2c3ccccc3CC(=O)c3sccc32)CC1
- insulin secretion stimulation [1]: 3.05% (inactive)
- viability decrease [2]: 10.7% (inactive)
- tube area decrease [3]: -3.1% (inactive)
- GLP1 secretion stimulation [4]: 5.2% (inactive)
- inhibition of viability [5]: 15.7% (inactive)
- viability decrease (inhibition) [6]: 38.1% (inactive)
- viability decrease (inhibition) [7]: -6.6% (inactive)
- mean signal [8]: 231 (inactive)
- red/green cell ratio (normalised) [9]: 0.94 (inactive)
- normalised cell number [9, 16]: 1.17
- normalised cell number [9, 17]: 1.1
- remaining activity [10]: 118% (inactive)
- outcome [11]: inactive
- outcome [12]: inactive

Compound: CCOc1cc(CC(=O)N[C@@H](CC(C)C)c2ccccc2N2CCCCC2)ccc1C(=O)O
- insulin secretion stimulation [1]: 43.9% (active)
- viability decrease [2]: 70.5% (active)
- tube area decrease [3]: -11.3% (inactive)
- GLP1 secretion stimulation [4]: 0.5% (inactive)
- inhibition of viability [5]: 29.7% (inactive)
- viability decrease (inhibition) [6]: 68.3% (active)
- viability decrease (inhibition) [7]: 33.3% (inactive)
- mean signal [8]: 247 (inactive)
- red/green cell ratio (normalised) [9]: 0.96 (inactive)
- normalised cell number [9, 16]: 1.2
- normalised cell number [9, 17]: 1.16
- remaining activity [10]: 120% (inactive)
- outcome [11]: inactive
- outcome [12]: inactive
- outcome [13]: inactive

Compound: Cc1cccc(C)c1OCC(C)N (stereo not drawn)
- insulin secretion stimulation [1]: 4.3% (inactive)
- viability decrease [2]: 3.4% (inactive)
- tube area decrease [3]: -2% (inactive)
- GLP1 secretion stimulation [4]: -4.1% (inactive)
- inhibition of viability [5]: 5.27% (inactive)
- viability decrease (inhibition) [6]: -7.7% (inactive)
- viability decrease (inhibition) [7]: 4.3% (inactive)
- mean signal [8]: 227 (inactive)
- red/green cell ratio (normalised) [9]: 1.08 (inactive)
- normalised cell number [9, 16]: 1.13
- normalised cell number [9, 17]: 1.22
- remaining activity [10]: 104% (inactive)

Compound: CC(C)NCC(O)COc1ccc(COCCOC(C)C)cc1 (stereo not drawn)
- insulin secretion stimulation [1]: 1.2% (inactive)
- viability decrease [2]: 6.2% (inactive)
- tube area decrease [3]: -2.7% (inactive)
- GLP1 secretion stimulation [4]: -1.1% (inactive)
- inhibition of viability [5]: -3.93% (inactive)
- viability decrease (inhibition) [6]: 0% (inactive)
- viability decrease (inhibition) [7]: -4.5% (inactive)
- mean signal [8]: 229 (inactive)
- red/green cell ratio (normalised) [9]: 0.9 (inactive)
- normalised cell number [9, 16]: 1.05
- normalised cell number [9, 17]: 0.94
- remaining activity [10]: 120% (inactive)
- outcome [14]: inactive
- outcome [12]: inactive
- outcome [13]: inactive

Compound: COC(=O)C1=C(C)NC(C)=C(C(=O)OC(C)C)C1c1cccc2nonc12 (stereo not drawn)
- insulin secretion stimulation [1]: -0.7% (inactive)
- viability decrease [2]: -4.5% (inactive)
- tube area decrease [3]: 13.7% (inactive)
- GLP1 secretion stimulation [4]: -2.4% (inactive)
- inhibition of viability [5]: 48.4% (inactive)
- viability decrease (inhibition) [6]: 20.8% (inactive)
- viability decrease (inhibition) [7]: 11.2% (inactive)
- mean signal [8]: 273 (inactive)
- red/green cell ratio (normalised) [9]: 1.19 (inactive)
- normalised cell number [9, 16]: 0.87
- normalised cell number [9, 17]: 1.04
- remaining activity [10]: 109% (inactive)
- outcome [12]: inactive
- outcome [13]: inactive

Compound: COc1cc2nc(N3CCN(C(=O)C4CCCO4)CC3)nc(N)c2cc1OC (stereo not drawn)
- insulin secretion stimulation [1]: 0.35% (inactive)
- viability decrease [2]: 7.5% (inactive)
- tube area decrease [3]: 9.3% (inactive)
- GLP1 secretion stimulation [4]: 1.3% (inactive)
- inhibition of viability [5]: -9.1% (inactive)
- viability decrease (inhibition) [6]: -2.8% (inactive)
- viability decrease (inhibition) [7]: 5.5% (inactive)
- mean signal [8]: 236 (inactive)
- red/green cell ratio (normalised) [9]: 0.95 (inactive)
- normalised cell number [9, 16]: 0.99
- normalised cell number [9, 17]: 0.94
- remaining activity [10]: 115% (inactive)
- outcome [14]: inactive
- outcome [12]: inactive
- outcome [13]: inactive

Compound: O=C(O)/C=C/c1ccc(Cn2ccnc2)cc1
- insulin secretion stimulation [1]: 1.9% (inactive)
- viability decrease [2]: -15.3% (inactive)
- tube area decrease [3]: 3% (inactive)
- GLP1 secretion stimulation [4]: 5.1% (inactive)
- inhibition of viability [5]: 6.1% (inactive)
- viability decrease (inhibition) [6]: 9.3% (inactive)
- viability decrease (inhibition) [7]: 9% (inactive)
- mean signal [8]: 275 (inactive)
- red/green cell ratio (normalised) [9]: 1.06 (inactive)
- normalised cell number [9, 16]: 1
- normalised cell number [9, 17]: 1.05
- remaining activity [10]: 107% (inactive)
- outcome [11]: inactive
- outcome [14]: inactive
- outcome [12]: inactive
- outcome [13]: inactive
- outcome [15]: inactive

Compound: O=C(NCCO[N+](=O)[O-])c1cccnc1
- insulin secretion stimulation [1]: 1.2% (inactive)
- viability decrease [2]: -0.2% (inactive)
- tube area decrease [3]: -25.1% (inactive)
- GLP1 secretion stimulation [4]: -1.4% (inactive)
- inhibition of viability [5]: 6% (inactive)
- viability decrease (inhibition) [6]: 0.2% (inactive)
- viability decrease (inhibition) [7]: -3.2% (inactive)
- mean signal [8]: 264 (inactive)
- red/green cell ratio (normalised) [9]: 0.94 (inactive)
- normalised cell number [9, 16]: 1.18
- normalised cell number [9, 17]: 1.11
- remaining activity [10]: 106% (inactive)
- outcome [11]: inactive
- outcome [14]: inactive
- outcome [13]: inactive

Compound: CCc1c2c(nc3ccc(OC(=O)N4CCC(N5CCCCC5)CC4)cc13)-c1cc3c(c(=O)n1C2)COC(=O)[C@]3(O)CC
- insulin secretion stimulation [1]: -1.1% (inactive)
- viability decrease [2]: 67.4% (active)
- tube area decrease [3]: 97.9% (active)
- GLP1 secretion stimulation [4]: 24% (active)
- inhibition of viability [5]: 50.8% (active)
- viability decrease (inhibition) [6]: 21.7% (inactive)
- viability decrease (inhibition) [7]: 8.7% (inactive)
- mean signal [8]: 270 (inactive)
- red/green cell ratio (normalised) [9]: 1.07 (inactive)
- normalised cell number [9, 16]: 0.32
- normalised cell number [9, 17]: 0.34
- remaining activity [10]: 108% (inactive)
- AC50 [11]: 263 nM (active)
- AC50 [13]: 4690 nM (active)

Compound: CCc1c(C)[nH]c2c1C(=O)C(CN1CCOCC1)CC2 (stereo not drawn)
- insulin secretion stimulation [1]: 1.8% (inactive)
- viability decrease [2]: 2.2% (inactive)
- tube area decrease [3]: -10.5% (inactive)
- GLP1 secretion stimulation [4]: 5.2% (inactive)
- inhibition of viability [5]: -24.1% (inactive)
- viability decrease (inhibition) [6]: -3.8% (inactive)
- viability decrease (inhibition) [7]: -11% (inactive)
- mean signal [8]: 257 (inactive)
- red/green cell ratio (normalised) [9]: 1.03 (inactive)
- normalised cell number [9, 16]: 0.94
- normalised cell number [9, 17]: 0.96

Compound: COc1ccc2nc(S(=O)Cc3ncc(C)c(OC)c3C)[nH]c2c1 (stereo not drawn)
- insulin secretion stimulation [1]: 0.4% (inactive)
- viability decrease [2]: 13.3% (inactive)
- tube area decrease [3]: 29.3% (inactive)
- GLP1 secretion stimulation [4]: 1.7% (inactive)
- inhibition of viability [5]: -0.23% (inactive)
- viability decrease (inhibition) [6]: -451% (inactive)
- viability decrease (inhibition) [7]: -12.7% (inactive)
- mean signal [8]: 241 (inactive)
- red/green cell ratio (normalised) [9]: 0.98 (inactive)
- normalised cell number [9, 16]: 0.98
- normalised cell number [9, 17]: 0.96
- remaining activity [10]: 103% (inactive)
- outcome [11]: inactive
- outcome [12]: inactive
- outcome [13]: inactive
- outcome [15]: inactive

— PubChem BioAssay
